Several values for one entry are separate records, joined by “and”; a condition that tells them apart may be missing. Equal entries are not always repeated. Records with an inconclusive call do not appear. Activity calls are given as the source filed them. Unless noted, how the calls were made is not given here.
What was measured:
[1] = qHTS Assay for Identifying Gametocytocidal Compounds (AID 743244; active means well fitted curve in the direction sought with a large enough effect; an effect the other way counts as inactive or inconclusive; further: potency means the concentration at half of the fitted maximal effect;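 on max response: on the % scale 0 is the no-effect control and ±100 the full control effect; actives lower the fluorescent signal which means gametocytes are killed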); conditions: P. falciparum 3D7 stage III-V gametocytes, alamarBlue, 72 h; max response: stronger effect = lower value
Summary of the method: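 A resazurin-based viability read-out was applied to mature P. falciparum gametocytes: 72 h compound treatment, then 24 h dye incubation, with falling fluorescence signalling gametocytocidal effect.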

[2] = qHTS profiling for inhibitors of Plasmodium falciparum (DD2) proliferation (AID 743323); conditions: lower = more inhibition; at 28.7 µM (top of the series) unless noted
Summary of the method: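 Parasite DNA quantified by SYBR Green fluorescence (ex 485, em 535 nm) after saponin/Triton lysis and overnight dark incubation. Cultures: 0.3% parasitemia, 2.5% hematocrit, 72 h, 37 C; data scaled between DMSO and 0.29 uM artemisinin.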

[3] = qHTS profiling for inhibitors of Plasmodium falciparum (HB3) proliferation (AID 743324; active means well fitted curve in the direction sought with a large enough effect; an effect the other way counts as inactive or inconclusive;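 further: 100% = DMSO vehicle wells and 0% = artemisinin-treated control wells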); conditions: Plasmodium falciparum HB3 blood-stage proliferation; at 28.7 µM (top of the series) unless noted
Summary of the method: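 SYBR Green fluorescence (485 ex/535 em) of lysed cultures, incubated overnight at room temperature in the dark, quantifies parasite DNA. Infected erythrocytes at 0.3% parasitemia and 2.5% hematocrit were exposed 72 h; values normalized to DMSO and 0.29 uM artemisinin controls.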

[4] = qHTS profiling of the MIPE4 collection as inhibitors of Plasmodium falciparum (3D7) proliferation (AID 743344);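 further: scaled between DMSO vehicle wells and 0.29 µM artemisinin as full inhibition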; conditions: P. falciparum 3D7 in erythrocytes, SYBR Green DNA fluorescence, 72 h; at 28.5 µM (top of the series) unless noted
Summary of the method: (§1)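 Parasite DNA was quantified by SYBR Green I fluorescence (ex 485, em 535 nm) after overnight lysis in saponin/Triton buffer at room temperature. Cultures at 0.3% parasitemia and 2.5% hematocrit were first exposed to compound for 72 h at 37 C; signals were normalised to artemisinin (0.29 uM) and vehicle wells.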

[5] = qHTS profiling of the MIPE4 collection as inhibitors of Plasmodium falciparum (DD2) proliferation (AID 743345); conditions: P. falciparum Dd2 in erythrocytes, SYBR Green DNA, 72 h; at 28.5 µM (top of the series) unless noted
Summary of the method: as §1

[6] = qHTS profiling of the MIPE4 collection as inhibitors of Plasmodium falciparum (DD2) proliferation (Rep 2) (AID 743346); conditions: P. falciparum Dd2 in erythrocytes, SYBR Green DNA, 72 h; at 28.5 µM (top of the series) unless noted
Summary of the method: as §1

[7] = qHTS profiling of the MIPE4 collection as inhibitors of Plasmodium falciparum (HB3) proliferation (AID 743347);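 further: plate controls were DMSO vehicle wells for no effect and artemisinin wells for full effect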; conditions: P. falciparum HB3 in erythrocytes, SYBR Green DNA, 72 h; at 28.5 µM (top of the series) unless noted
Summary of the method: as §1

[8] = qHTS profiling for inhibitors of Plasmodium falciparum (3D7) proliferation (AID 743322);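 further: infected erythrocytes exposed to compound for 72 h before lysis; 100% = DMSO vehicle wells and 0% = 0.29 µM artemisinin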; conditions: P. falciparum 3D7 proliferation; at 28.7 µM (top of the series) unless noted
Summary of the method: as §1

Row | SMILES | max response [1] | activity, percent of control [2] | remaining proliferation (% of control), lower = more inhibition [3] | parasite growth, % of DMSO control [4] | parasite growth remaining, % of DMSO control (lower = more inhibition) [5] | parasite growth, % of control (lower = inhibition) [6] | growth, % of control [7] | remaining parasite growth % (stronger effect = lower value) [8] [%] | Potency [1]
1 | Cc1ccccc1C(C(=O)NC1CCCC1)N(C(=O)Cn1cnc2ccccc21)c1cccc(F)c1 (stereo not drawn) | -12.2% (inactive) | 58.9% | 34.4% | 72.9% | 65.6% | 38% | 97.9% | – | –
2 | COc1ccc(-c2ccc3c(N4CCOC[C@H]4C)nc(N4CCOC[C@H]4C)nc3n2)cc1CO | – | 19.8% | 10.7% | 6.01% | 9.32% | 13.1% | 7.68% | 15.5 | –
3 | CCc1cc(Nc2nccc(-c3c(-c4ccc(OC)c(C(=O)Nc5c(F)cccc5F)c4)nc4ccccn34)n2)c(OC)cc1N1CCC(N2CCN(S(C)(=O)=O)CC2)CC1 | – | 0.369% | -0.677% | 4.93% | 6.42% | 14.9% | 4.27% | – | 3.72 µM (active)
4 | CS(=O)(=O)c1cccc(CNc2nc(Nc3ccc4c(c3)CCC(=O)N4)ncc2C(F)(F)F)c1 | – | 108% | 101% | 12.1% | 14.8% | 28.9% | 10.1% | 106 | –
5 | Cc1c(CN2CCN(C(=O)C(C)C)CC2)sc2c(N3CCOCC3)nc(-c3cnc(N)nc3)nc12 | – | 23.2% | 8.2% | 12.5% | 25.7% | 14.5% | 4.71% | 12.2 | –
6 | COc1ccc(-c2ccc3c(N4CCOCC4)nc(N4C[C@@H](C)O[C@@H](C)C4)nc3n2)cc1CO | – | 25.3% | 18.1% | 6.12% | 15.1% | 17.2% | 5.91% | 20.8 | –
7 | CCN(CC)CCCC(C)Nc1nc(C)cc(Nc2ccc3nc(C)cc(N)c3c2)n1 (stereo not drawn) | – | 17.1% | – | 25% | 21.1% | 14.4% | 20% | 29.9 | –
8 | COc1cc2nccc(Oc3ccc(NC(=O)NC4CC4)c(Cl)c3)c2cc1C(N)=O | -10.8% (inactive) | 67.5% | 30.9% | 17.7% | 70.8% | 30.6% | 19.2% | – | –
9 | C#Cc1cccc(Nc2ncnc3cc(OCCOC)c(OCCOC)cc23)c1 | 10.7% (inactive) and -0.582% (inactive) | 27.9% | 6.23% | 24.3% | 50.4% | 43.1% | 4.75% | – | –
10 | CN[C@@H](C)C(=O)N[C@H]1CCCC[C@H]2CC[C@@H](C(=O)N[C@@H](c3ccccc3)c3cn(CCCCc4ccc(CCCCn5cc([C@@H](NC(=O)[C@@H]6CC[C@@H]7CCCC[C@H](NC(=O)[C@H](C)NC)C(=O)N76)c6ccccc6)nn5)cc4)nn3)N2C1=O | – | 0.253% | -1.02% | 5.44% | 8.15% | 9.02% | 3.6% | -0.81 | –
11 | NC(=O)c1ccc(I)c([N+](=O)[O-])c1 | – | 92.6% | 77.5% | 71.2% | 97.1% | 90.7% | 96% | 93.8 | –
12 | CC(C)(N)C(=O)N[C@H](COCc1ccccc1)C(=O)N1CCC2(CC1)CN(S(C)(=O)=O)c1ccccc12 | – | 10.9% | 1.31% | 22.8% | 10.9% | 7.19% | 26.2% | 88.9 | –
13 | CCc1cncnc1N1CCN(Cc2nc3ccc(C(F)(F)F)cc3[nH]2)CC1 | 8.68% (inactive) | 20.3% | 14% | 19.6% | 33% | 27.9% | 15.6% | – | –
14 | NC(=O)c1ccc(-c2nc(-c3ccc4c(c3)OCCO4)c(-c3ccccn3)[nH]2)cc1 | – | 4.9% | 13.2% | 25.9% | 18.9% | 18.6% | 12.9% | 15.5 | –
15 | CCCc1nc2c(C)cc(-c3nc4ccccc4n3C)cc2n1Cc1ccc(-c2ccccc2C(=O)O)cc1 | – | 94% | 66.6% | 6.42% | 16.2% | 21.8% | 7.75% | – | –
16 | CC[C@@H](C)[C@H](NC(=O)[C@H](CC1CCCCC1)NC(=O)c1ccno1)C(=O)N1CCC2(CCc3ccccc32)CC1 | – | -0.289% | -0.621% | 5.26% | 7.23% | 14% | 5.03% | -1.46 | –
17 | COc1ccc(C2=N[C@H](c3ccc(Cl)cc3)[C@H](c3ccc(Cl)cc3)N2C(=O)N2CCNC(=O)C2)c(OC(C)C)c1 | 18.2% (inactive) | 50.5% | 23.2% | 17.5% | 54.6% | 11.8% | 12.4% | – | –

Row | SMILES | max response [1] | activity, percent of control [2] | remaining proliferation (% of control), lower = more inhibition [3] | parasite growth, % of DMSO control [4] | parasite growth remaining, % of DMSO control (lower = more inhibition) [5] | parasite growth, % of control (lower = inhibition) [6] | growth, % of control [7] | remaining parasite growth % (stronger effect = lower value) [8] [%] | Potency [1]
18 | COc1ccc([C@@H]2CC(=O)c3c(O)cc(O[C@@H]4O[C@H](CO[C@@H]5O[C@@H](C)[C@H](O)[C@@H](O)[C@@H]5O)[C@@H](O)[C@H](O)[C@@H]4O)cc3O2)cc1O | – | – | – | 83.3% and 61.8% | 90.3% and 85.6% | 120% and 81.3% | 92% and 93.5% | – | –
19 | COc1ccc(COc2cc3oc(=O)c4cc(C(C)O)ccc4c3cc2OC)cc1 (stereo not drawn) | 29.9% (inactive) | 22% | 74.7% | 39.5% | 77.1% | 27.3% | 46.1% | – | –
20 | NC(=O)c1ccc(-c2nc(-c3ccc4c(c3)OCO4)c(-c3ccccn3)[nH]2)cc1 | – | 88.1% | 71.6% | 42.9% | 55.7% | 32.2% | 18.7% | 82.3 | –
21 | CS(=O)(=O)c1ccc(C(=O)Nc2ccc(Cl)c(-c3ccccn3)c2)c(Cl)c1 | 15% (inactive) | 101% | 103% | 66.9% | 93.4% | 97% | 92.4% | – | –
22 | COc1cccc2cc(-c3nc(C4CCC(C(=O)O)CC4)n4ncnc(N)c34)[nH]c12 (stereo not drawn) | -10.8% (inactive) | 53.2% | – | 13.9% | 16.6% | 28.6% | 9.36% | – | –
23 | O=C(Nc1cccnc1)N1CCC(Cc2cccc(Oc3ccc(C(F)(F)F)cn3)c2)CC1 | -7.98% (inactive) | 24.9% | 4.06% | 14.7% | 52.2% | 21% | 5.3% | – | –
24 | C[C@@H]1CN(Cc2ccc(F)cc2)[C@@H](C)CN1C(=O)c1cc2c(C(=O)C(=O)N(C)C)cn(C)c2cc1Cl | 12.3% (inactive) | 79.8% | 52.3% | 49.5% | 83.2% | 48.6% | 47.5% | – | –
25 | COc1cc2c(cc1OC)CN(CCc1ccc(NC(=O)c3cccc4c(=O)c5cccc(OC)c5[nH]c34)cc1)CC2 | – | 0.466% | -0.901% | 5.92% | 7.47% | 10% | 4.23% | – | –
26 | COc1cc(F)c(F)c(Nc2ccc(I)cc2F)c1NS(=O)(=O)C1(C[C@H](O)CO)CC1 | 19.8% (inactive) | 78.6% | 39.5% | 45.3% | 71.1% | 26.7% | 17.2% | – | –
27 | N#Cc1ccc(C(c2ccc(C#N)cc2)n2cncn2)cc1 | 16.5% (inactive) and 0.241% (inactive) | 86.6% | 95.8% | 89.2% | 93.7% | 123% | 101% | – | –
28 | Cc1cc(SCc2sc(-c3ccc(C(F)(F)F)cc3)nc2C)ccc1OCC(=O)O | 25.7% (inactive) | 99.9% and 82.6% | 77.3% and 39.3% | 64.2% | 96.2% | 50.7% | 96.6% | – | –
29 | CNC(=O)c1ccc(C)c(-n2c(C)cc(OCc3ccc(F)cc3F)c(Br)c2=O)c1 | 32.9% (inactive) | 80.8% | 52.2% | 42% | 84.9% | 50.9% | 93.8% | – | –
30 | COCC(=O)NCC=Cc1ccc2ncnc(Nc3ccc(Oc4ccc(C)nc4)c(C)c3)c2c1 | -4.65% (inactive) | 24.1% | 7.14% | 15.6% | 70.2% | 29.4% | 9.14% | – | –
31 | OCCC#Cc1nc(-c2ccc(F)cc2)c(-c2ccncc2)n1CCCc1ccccc1 | – | 8.27% | 7.5% | 15% | 21.2% | 15.5% | 7.31% | 1.18 | –
32 | CC(C)(C)OC(=O)CN(Cc1ccc(Cl)cc1)Cc1ccc([N+](=O)[O-])s1 | – | 3.12% | -1.32% | 99.5% | 19.7% | 26.7% | 51.3% | – | –
33 | Cc1cccc(-c2nn(C(=S)Nc3ccccc3)cc2-c2ccnc3ccccc23)n1 | – | 87.9% | 79.6% | 40.4% | 86.3% | 66.8% | 99.5% | 91.2 | –

From PubChem BioAssay (NCATS)
